According to PubChem BioAssay:
Several values for one entry are separate records, joined by “and”; a condition that tells them apart may be missing. Equal values may be shown once. Activity calls are given as the source filed them.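 The calls were made as follows, unless noted: active = compounds whose cell count with miR-34 switched on is under 0.7 times the count with it off; inactive = the rest.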

Assays:
[1] = differential killing of epithelial or mesenchymal cells, primary screen, imaging, PC-3E GFP, TEM4-18 mCherry, co-culture (AID 1345086;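 active = compounds killing one labelled cell type while sparing the other, by normalised counts and ratio limits, not self-fluorescent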;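 as to all read-outs here: cells exposed to compound for 72 h before imaging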;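 as to red/green cell ratio (normalised): normalised mesenchymal count divided by normalised epithelial count so high means epithelial killing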); conditions: imaging cell counts, at 1 µM; for red/green cell ratio (normalised): actives lie on both sides, counts scaled to control wells, 1 = unselective
[2] = sensitizers of A549 cells to miR-34 induction, primary screen, imaging, A549 dox-inducible miR-34, nuclei and caspase counts (AID 1347080); conditions: A549 miR-34 inducible, Hoechst nuclei count, 48 h
[3] = measured here: epithelial PC-3E GFP cell survival
[4] = measured here: mesenchymal TEM4-18 mCherry cell survival
[5] = stronger effect = lower value, cell number ratio, induced over uninduced
[6] = measured here: relative caspase fold change +Dox/-Dox
[7] = measured here: total cells with miR-34 induction, stronger effect = lower value
[8] = measured here: total cells without miR-34 induction

| Compound | red/green cell ratio (normalised) [1] | normalised cell number [1, 3] | normalised cell number [1, 4] | fold change [2, 5] | fold change [2, 6] | cell count [2, 7] | cell count [2, 8] |
| --- | --- | --- | --- | --- | --- | --- | --- |
| CC1/C=C/C=C/C=C/C=C/C=C/C=C/C=C/C(O[C@@H]2O[C@H](C)[C@H](O)[C@@H](O)[C@@H]2N)CC(O)C(C(=O)O)C(O)CC(=O)CC(O)CC(O)CC(O)CC(=O)CCCC(=O)CC(=O)OC1C(C)CC(C)C(O)CC(=O)c1ccc(N)cc1 (stereo partly drawn) | 0.94 (inactive) | 1.09 | 1.03 | 0.786 (inactive) | 1.31 | 5340 | 6790 |
| O=C(O)CCCN1CCN([C@H](c2ccccc2)c2ccc(Cl)cc2)CC1 | 0.97 (inactive) | 1.14 | 1.11 | 0.876 (inactive) | 0.778 | 8580 | 9800 |
| O=c1[nH]cnc2c1ncn2C1O[C@H](CO)[C@@H](O)[C@H]1O (stereo partly drawn) | 1.22 (inactive) | 0.83 | 1.02 | 0.943 (inactive) | 0.652 | 8910 | 9440 |
| CC(=O)OCC(=O)[C@@]1(O)[C@@H](C)CC2C3CCC4=CC(=O)C=C[C@]4(C)[C@@]3(F)[C@@H](O)C[C@@]21C (stereo partly drawn) | 0.93 (inactive) | 1.21 | 1.13 | 0.963 (inactive) | 0.848 | 6280 | 6520 |
| C=C(C)C1CC=C(C)CC1 (stereo not drawn) | 0.93 (inactive) | 1.03 | 0.96 | 0.884 (inactive) | 1.07 | 8150 | 9220 |
| CCCCCOC(=O)Nc1nc(=O)n(C2O[C@H](C)[C@@H](O)[C@H]2O)cc1F (stereo partly drawn) | 1.41 (inactive) | 0.48 | 0.68 | 0.954 (inactive) | 0.897 | 8840 | 9270 |
| CO/N=C(/C(=O)N[C@@H]1C(=O)N2C(C(=O)OCSC(=O)c3ccco3)=CCS[C@H]12)c1csc(N)n1 | 0.72 (inactive) | 1.31 | 0.94 | 0.907 (inactive) | 0.846 | 8470 | 9350 |
| NC(N)=NCCCC(N)C(=O)O (stereo not drawn) | 0.83 (inactive) | 1.05 | 0.87 | 0.874 (inactive) | 0.933 | 8700 | 9960 |
| NC(=O)c1ncn(C2O[C@H](CO)[C@@H](O)[C@H]2O)c1N (stereo partly drawn) | 0.89 (inactive) | 1.13 | 1 | 0.937 (inactive) | 0.793 | 9050 | 9660 |
| CC(C)C/C=C/C=C\C(=O)N[C@@H](CC(N)=O)C(=O)N[C@@H]1C(=O)N[C@H](c2ccc(O)cc2)C(=O)N[C@H](CCCN)C(=O)N[C@H]([C@H](C)O)C(=O)N[C@@H](c2ccc(O)cc2)C(=O)N[C@H](c2ccc(O)cc2)C(=O)N[C@@H]([C@H](C)O)C(=O)N[C@@H](Cc2ccccc2)C(=O)N[C@H](CCCN)C(=O)N[C@@H](c2ccc(O[C@@H]3O[C@H](CO)[C@H](O)[C@@H](O)[C@@H]3O[C@@H]3O[C@H](CO)[C@@H](O)[C@H](O)[C@H]3O)cc2)C(=O)NC(C(C)O)C(=O)N[C@@H](c2ccc(O)cc2)C(=O)NCC(=O)N[C@@H](CC(C)C)C(=O)N[C@H](C)C(=O)N[C@@H](c2ccc(O)c(Cl)c2)C(=O)O[C@@H]1C(N)=O (stereo partly drawn) | 0.89 (inactive) | 1.04 | 0.93 | 0.899 (inactive) | 0.946 | 8820 | 9820 |
| CCCC[C@@H](CC)COC(=O)C(C#N)=C(c1ccccc1)c1ccccc1 | 0.92 (inactive) | 1.19 | 1.09 | 0.897 (inactive) | 0.819 | 8030 | 8950 |
| O=C1c2c(O)cccc2[C@@H](O[C@@H]2O[C@H](CO)[C@H](O)[C@@H](O)[C@H]2O)c2cc(CO)cc(O)c21 | 0.78 (inactive) | 1.12 | 0.88 | 0.925 (inactive) | 0.87 | 8450 | 9140 |
| CC1(C)C2CCC1(CS(=O)(=O)O)C(=O)/C2=C\c1ccc(/C=C2\C(=O)C3(CS(=O)(=O)O)CCC2C3(C)C)cc1 | 0.78 (inactive) | 1.44 | 1.12 | 0.905 (inactive) | 1.03 | 8090 | 8940 |
| CCC(=O)Oc1ccc2c(c1)CCC1C2CC[C@@]2(C)C1CC[C@@H]2OC(=O)CC (stereo partly drawn) | 1.36 (inactive) | 0.8 | 1.09 | 0.968 (inactive) | 0.855 | 8160 | 8430 |
| CCN(CC)C(=O)C1(c2ccccc2)CC1CN (stereo not drawn) | 0.9 (inactive) | 1.08 | 0.98 | 0.92 (inactive) | 0.893 | 8180 | 8890 |
| CC(C)(CO)C(O)C(=O)NCCC(=O)NCCSSCCNC(=O)CCNC(=O)C(O)C(C)(C)CO (stereo not drawn) | 0.97 (inactive) | 0.82 | 0.8 | 0.968 (inactive) | 0.786 | 8560 | 8840 |
| Cc1cc(CC(C)CC(C)(C)C)n(O)c(=O)c1 (stereo not drawn) (tested in a mixture with another compound) | 0.92 (inactive) | 1.04 | 0.95 | 1.25 (inactive) and 1.02 (inactive) | 0.741 and 0.825 | 2940 and 2820 | 2360 and 2770 |
| NC(=O)C1CCCN1C(=O)C(Cc1cnc[nH]1)NC(=O)C1CCC(=O)N1 (stereo not drawn) | 1.11 (inactive) | 0.94 | 1.04 | 0.936 (inactive) | 0.922 | 8800 | 9400 |
| COc1cc(O)cc(C(=O)c2ccccc2)c1S(=O)(=O)O | 1 (inactive) | 1.17 | 1.18 | 0.973 (inactive) | 0.886 | 9730 | 10000 |
